Screen size: about 320,000 compounds; about 620 (0.19%) were called active. The call rests on the fitted dose curve; in most records, active means well fitted activation curve with a large enough effect; inconclusive means small, poorly fitted or top-dose-only effect; inactive means no such curve, though single readings can be large or run the other way. The list comes from a sample in which actives are over-represented; it also holds similar structures and randomly drawn compounds. Entries that show only a call come without a potency.
Potency means the concentration at half of the fitted maximal effect.

This experiment is described as follows: qHTS Assay for Identifying a Potential Treatment of Ataxia-Telangiectasia. Further: nearly all actives have a fitted effect of over 45% in size. Conditions: F2112 A-T fibroblasts, KAP-1 phosphorylation AlphaLISA, neocarzinostatin DNA damage 30 min before lysis; series mostly up to 57.5 µM. The gist of the method: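 hTERT-immortalized A-T patient fibroblasts (F2112), 500 cells/well in OPTI-MEM, 1% FBS, got compounds for 60 min, then NCS for 30 min at 37C. Lysates were then assayed for phospho-KAP-1 by AlphaLISA (anti-pKAP1 donor, anti-KAP1 acceptor beads), 6 hr at 25C.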
On the technique in general: qHTS replaces the single test concentration by a dilution series.
Consider `O=C(COC(=O)Cc1ccccc1F)NCCc1ccccc1`, for which the Potency entry was “inactive”.

For the compound `CN(C(=O)COC(=O)c1cc(=O)[nH]c2ccccc12)C1CCCCC1`, the Potency result is “inactive”. As to `Fc1ccc(N2N=C(c3cccs3)CC2c2ccco2)c(F)c1` (stereo not drawn), the Potency is 28.2 µM (active). For `CC(C)(C)c1cc2cccnc2n1Cc1ccccc1`, the Potency is 20 µM (active). In the case of `COC(=O)c1cc2occc2n1Cc1nc(-c2ccccc2C)oc1C`, the Potency result is “inactive”. Regarding `COc1ccc(C2=NN(C(C)=O)C(c3ccccc3)C2)cc1` (stereo not drawn), the Potency result was “inactive”. With `Cc1ccc(S(=O)(=O)N(C)C)cc1NC(=O)C(C)OC(=O)c1ccc2ccccc2n1` (stereo not drawn) the entry was “inactive”. With `CC[C@]12c3[nH]c4ccc(Cl)cc4c3CCN1C(=O)[C@@H](CC(=O)NCCCOC)C[C@@H]2C(=O)N1CCN(C(=O)c2ccco2)CC1` the entry was “inactive”; with `CC1(C)Cc2cccc(OCC(=O)N3CCN(c4ccc([N+](=O)[O-])cc4)CC3)c2O1`, “inactive”. `CCOC(=O)c1c(CNCc2ccccc2F)c2sc(C)cc2n1C`: the Potency entry was “inactive”. As for `CCOc1ccc(C(C)NC(=O)CN2C(=O)NC3(CCCCC3)C2=O)cc1OCC` (stereo not drawn), the entry is “inactive”; as for `Cc1ccc(OCc2nnc(SC3CCc4ccccc4C3=O)n2C)cc1` (stereo not drawn), “inactive”.

Consider `CC[C@]1(C(=O)OC)[C@H]2C(=O)N(Cc3ccccc3)C(=O)[C@H]2[C@H]2CN=C(SCc3ccccc3)N21`, for which the Potency entry was “inactive”. Turning to `CC[C@]12c3[nH]c4ccc(OC)cc4c3CCN1C(=O)C(CC(=O)NCc1ccco1)C[C@@H]2C(=O)N1CCN(C(=O)C2CC2)CC1` (stereo partly drawn), the Potency entry is “inactive”.

As for `COc1ccc(C2=NN(c3ccccc3)C(c3cccs3)C2)cc1` (stereo not drawn), the Potency entry was “inactive”. For `CC(C)N(C(=O)[C@H]1C[C@H](CC(=O)NC(C)(C)C)C(=O)N2CCc3c([nH]c4ccc(Cl)cc34)[C@]12C)C(C)C`, the Potency entry is “inactive”. For `Cc1cc(NS(=O)(=O)c2ccc(NC(=O)C(C)Oc3cccc(C)c3C)cc2)nc(C)n1` (stereo not drawn), the Potency result is “inactive”. Turning to `COC(=O)[C@@]1(C)[C@H]2C(=O)N(Cc3ccccc3)C(=O)[C@H]2[C@H]2CN=C(SCC3CC3)N21`, the Potency entry was “inactive”.

Regarding `COc1ccc(NC(=O)CN2CCN(S(=O)(=O)c3ccc(F)cc3)CC2)cc1Cl`, the Potency entry was “inactive”. As for `c1ccc2c(CCN3CCNC[C@H]3Cc3cccc4ccccc34)cccc2c1`, the entry is “inactive”; as for `COc1cccc(C2CC(c3cccs3)=NN2C(=O)CSC2=NCCS2)c1OC` (stereo not drawn), “inactive”.

As for `COc1ccc2[nH]c3c(c2c1)CCN1C(=O)C(CC(=O)NCCCN(C)C)C[C@H](C(=O)N2CCOCC2)[C@@]31CCC1CCCC1` (stereo partly drawn), the Potency result is “inactive”. For `COc1ccc(C2CC(c3cccs3)=NN2C(=O)CSc2nncs2)cc1OC` (stereo not drawn), the Potency entry is “inactive”. As for `CC(Sc1nn(-c2ccc(Cl)cc2)c(=S)s1)C(=O)NCC1CCCO1` (stereo not drawn), the Potency entry was “inactive”.

For the compound `C=CC(COCc1ccccc1)N(CC(=O)OC)S(=O)(=O)c1cc(Br)ccc1OC` (stereo not drawn), the Potency entry is “inactive”. `CCN(CC)C(=O)CSc1ncnc2c1cnn2-c1ccccc1`: the Potency result was “inactive”.

For `CC1(C)CCSC(/C=C/c2ccccc2)=N1`, the Potency entry is “inactive”.

For `COc1ccc(C(CC(=O)c2ccccc2)S(=O)(=O)c2ccccc2)cc1` (stereo not drawn), the Potency entry was “inactive”. Regarding `COc1ccc(C(F)(F)F)cc1N/C=C\c1nnnn1-c1ccc(C)cc1`, the Potency result is “inactive”. On to `COc1ccc2c(c1)c(=O)c(C(=O)c1ccc(Cl)cc1)cn2CC(=O)Nc1ccc(F)cc1`, for which the Potency result is “inactive”. With `CCCCNC(=O)CCn1nc(-c2ccc(Cl)cc2)ccc1=O`, the Potency entry was “inactive”. Consider `CCCNC(=O)N1CCN(C(=O)NCCC)CC1`, for which the Potency result is “inactive”. For `C=CCNC(=O)C12CC3CC(C1)CC(C(=O)NCC=C)(C3)C2`, the Potency result is “inactive”.

For `COc1ccc(C2CC(c3cccs3)=NN2C(=O)CCC(=O)O)cc1OC` (stereo not drawn), the Potency entry was “inactive”. On to `COc1cc(/C=C/C(=O)OCC(=O)c2ccccc2)cc(OC)c1OC`, for which the Potency entry was “inactive”. As for `CCn1ccnc1CN(C)Cc1nc(-c2ccc3c(c2)OCO3)no1`, the entry is “inactive”; as for `Cc1cccc2c1-c1sc(C(=O)NCCCN3CCc4ccccc4C3)cc1CO2`, “inactive”. On to `COc1ccc(N2CCC(CNC(=S)Nc3c(C)cccc3C)C2)cc1` (stereo not drawn), for which the Potency was 17.8 µM (active).

`CCOC(=O)N1CCC(Nc2c(NCCCN3CCN(c4ccc(OC)cc4)CC3)c(=O)c2=O)CC1`: the Potency is 11.2 µM (active). Take `C#CCOCCOCCOCCNc1nc(N2CCN(C(=O)[C@H](CCC(=O)O)n3cc(C(N)CO)nn3)CC2)nc(N2CCN(C(=O)[C@H](CCCCN)n3cc(C(N)CC(C)C)nn3)CC2)n1` (stereo partly drawn): the Potency is 31.6 µM (active). With `C[C@H](NS(=O)(=O)c1ccc(Cl)cc1)C(=O)OCC(=O)N1CCOCC1`, the Potency entry is “inactive”. On to `N#CC(Cc1cc2ccccc2n1S(=O)(=O)c1ccccc1)OCc1ccccc1` (stereo not drawn), for which the Potency result was “inactive”. As for `COCc1cc(C)nc2sc3c(=O)n(-c4cccc5ccccc45)nnc3c12`, the entry is “inactive”.

Turning to `CC[C@@H]1Cc2cc(O)ccc2C2=C1c1ccc(O)cc1C[C@H]2CC`, the Potency result is “inactive”. Consider `CN(Cc1cc2cc(F)ccc2[nH]1)Cc1nc(-c2cnccn2)no1`, for which the Potency result was “inactive”. With `O=C1[C@@H](c2ccccc2)[C@@H](c2ccccc2)N1c1cccnc1` the entry was “inactive”; with `O=C(c1ccccc1)N1N=C(c2ccccc2O)CC1c1ccc(Br)cc1` (stereo not drawn), 17.8 µM (active). As to `OCCC1CN(Cc2cccn2-c2nccs2)CCN1CCc1ccccc1` (stereo not drawn), the Potency result is “inactive”.

As to `Cc1cc(C)c2nc(N(CCN(C)C)C(=O)/C=C/c3cccs3)sc2c1`, the Potency entry was “inactive”. As to `COc1ccc(C2CC(c3cccs3)=NN2c2nc(C)c(C(C)=O)s2)cc1OC` (stereo not drawn), the Potency result is “inactive”. Take `CCOC(=O)c1c(C)[nH]c(C)c1S(=O)(=O)NCCCc1ccco1`: the Potency result was “inactive”. With `ONC(=Nc1ccc(Cl)cc1)c1ccccc1Cl` the entry was “inactive”. Consider `CC(=O)Oc1ccc(C(C)=O)c2c1OCCO2`, for which the Potency result is “inactive”. Regarding `O=C(CNCc1cccs1)Nc1cc(S(=O)(=O)N2CCCC2)ccc1Cl`, the Potency is 3.16 µM (active).

Consider `CC(C)Sc1ncnc2c1cnn2-c1ccccc1`, for which the Potency was 39.8 µM (active). As for `CC(Sc1ncnc2c1cnn2-c1ccccc1)C(=O)Nc1ccc(N2CCOCC2)cc1` (stereo not drawn), the entry is “inactive”; as for `Cc1ccccc1C1CC(c2cccs2)=NN1S(C)(=O)=O` (stereo not drawn), “inactive”. With `O=C(COc1ccccc1Cl)N1N=C(c2cccs2)CC1c1ccco1` (stereo not drawn), the Potency entry is “inactive”.

On to `O=C(CN1C(=O)CC(c2ccccc2)=Nc2ccccc21)NC1CCCCC1`, for which the Potency result is “inactive”. As to `CCCCNC(=O)C(C)N(CCN(C)C)C(=O)CCCN1C(=O)NC(c2ccc(Cl)cc2)C(C(=O)OCc2ccccc2)=C1C` (stereo not drawn), the Potency entry is “inactive”. Regarding `C=C(C)Cn1c(C)cc(C)c(S(=O)(=O)c2ccccc2C)c1=O`, the Potency entry is “inactive”.

As for `CCC(=O)Nc1ccc(-c2ccc(N3CCCCC3)nn2)cc1`, the Potency result was “inactive”.

Consider `Cc1ccc(C(=O)N/C(=C/c2cccs2)C(=O)N2CCCCC2)cc1`, for which the Potency result is “inactive”.

Values taken from PubChem BioAssay AID485349 (National Center for Advancing Translational Sciences (NCATS), 2010).
